Experimental data: publication PMC7862700, “An all-to-all approach to the identification of sequence-specific readers for epigenetic DNA modifications on cytosine”

Columns and labels:
Test in all cases: DAPPL (digital affinity profiling via proximity ligation, sequencing); 10 mM Tris-HCl pH 7.5, 50 mM NaCl, 1 mM DTT, 4% glycerol, room temperature, 30 min; GST-TFs on glutathione beads, 16-mer random dsDNA library, 0.1% formaldehyde crosslink after washing; high values mean tight binding
FLI1 = molecular target: T1, FLI1 (Homo sapiens, UniProt Q01543 1-452); conditions: protein: recombinant; tags: N-terminal GST; dsDNA, one strand shown
T1 sequence: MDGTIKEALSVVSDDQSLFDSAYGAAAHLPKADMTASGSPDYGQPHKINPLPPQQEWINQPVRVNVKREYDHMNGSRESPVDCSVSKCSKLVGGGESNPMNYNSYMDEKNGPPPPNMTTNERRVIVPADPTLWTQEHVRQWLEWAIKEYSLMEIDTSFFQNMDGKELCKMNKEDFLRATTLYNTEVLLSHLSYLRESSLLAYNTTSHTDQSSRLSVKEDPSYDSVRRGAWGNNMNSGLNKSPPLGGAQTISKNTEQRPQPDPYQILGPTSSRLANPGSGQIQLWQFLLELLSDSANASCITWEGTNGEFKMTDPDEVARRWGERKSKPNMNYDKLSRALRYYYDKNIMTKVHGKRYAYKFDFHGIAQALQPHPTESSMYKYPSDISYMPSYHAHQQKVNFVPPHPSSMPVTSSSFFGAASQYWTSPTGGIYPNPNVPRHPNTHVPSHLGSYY
Procedure, shortened: (§1)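 A tag-only sample was pooled with DNA-barcoded human transcription factors that had been expressed in yeast as GST fusions and captured on glutathione beads. The pools were incubated for 30 min at room temperature with 200 nmole of a random double-stranded 16-mer DNA library in Tris/NaCl/DTT/glycerol buffer, then washed, crosslinked with 0.1% formaldehyde, proximity-ligated (BsaI/T4 ligase, 1 h, 37 °C), PCR-amplified and sequenced on an Illumina NextSeq500. Binding signal is each hexamer's read frequency for a factor divided by its frequency for the tag-only sample.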

ELK1 = molecular target: T2, ELK1 (Homo sapiens, UniProt P19419 1-428); conditions: protein: recombinant; tags: N-terminal GST; dsDNA, one strand shown
T2 sequence: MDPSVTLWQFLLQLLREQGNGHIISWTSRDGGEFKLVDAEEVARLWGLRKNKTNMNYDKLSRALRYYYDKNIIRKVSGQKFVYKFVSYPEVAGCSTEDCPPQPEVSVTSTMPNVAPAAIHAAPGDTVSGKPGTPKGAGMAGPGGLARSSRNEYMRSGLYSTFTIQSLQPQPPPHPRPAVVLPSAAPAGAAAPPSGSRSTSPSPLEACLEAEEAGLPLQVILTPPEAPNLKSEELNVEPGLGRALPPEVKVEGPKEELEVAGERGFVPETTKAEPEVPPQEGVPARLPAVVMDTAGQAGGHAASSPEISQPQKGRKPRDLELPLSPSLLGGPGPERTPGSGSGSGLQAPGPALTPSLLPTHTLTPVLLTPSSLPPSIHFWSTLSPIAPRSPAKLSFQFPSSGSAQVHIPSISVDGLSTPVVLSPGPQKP
Procedure, shortened: as §1

GABPA = molecular target: T3, GABPA (Homo sapiens, UniProt Q06546 1-454); conditions: protein: recombinant; tags: N-terminal GST; dsDNA, one strand shown
T3 sequence: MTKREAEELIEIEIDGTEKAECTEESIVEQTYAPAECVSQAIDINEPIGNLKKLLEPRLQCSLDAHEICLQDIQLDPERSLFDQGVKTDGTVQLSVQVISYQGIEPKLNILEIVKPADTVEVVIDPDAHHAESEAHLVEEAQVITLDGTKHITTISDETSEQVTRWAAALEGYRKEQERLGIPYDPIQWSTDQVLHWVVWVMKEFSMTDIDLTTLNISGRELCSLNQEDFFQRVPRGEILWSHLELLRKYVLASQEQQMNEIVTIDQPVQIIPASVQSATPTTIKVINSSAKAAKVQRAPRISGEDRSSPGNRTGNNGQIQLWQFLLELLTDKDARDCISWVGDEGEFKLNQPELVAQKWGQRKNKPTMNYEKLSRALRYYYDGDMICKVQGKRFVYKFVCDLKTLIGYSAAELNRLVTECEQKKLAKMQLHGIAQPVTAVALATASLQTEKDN
Procedure, shortened: as §1

ERG = molecular target: T4, ERG (Homo sapiens, UniProt P11308 1-479); conditions: protein: recombinant; tags: N-terminal GST; dsDNA, one strand shown
T4 sequence: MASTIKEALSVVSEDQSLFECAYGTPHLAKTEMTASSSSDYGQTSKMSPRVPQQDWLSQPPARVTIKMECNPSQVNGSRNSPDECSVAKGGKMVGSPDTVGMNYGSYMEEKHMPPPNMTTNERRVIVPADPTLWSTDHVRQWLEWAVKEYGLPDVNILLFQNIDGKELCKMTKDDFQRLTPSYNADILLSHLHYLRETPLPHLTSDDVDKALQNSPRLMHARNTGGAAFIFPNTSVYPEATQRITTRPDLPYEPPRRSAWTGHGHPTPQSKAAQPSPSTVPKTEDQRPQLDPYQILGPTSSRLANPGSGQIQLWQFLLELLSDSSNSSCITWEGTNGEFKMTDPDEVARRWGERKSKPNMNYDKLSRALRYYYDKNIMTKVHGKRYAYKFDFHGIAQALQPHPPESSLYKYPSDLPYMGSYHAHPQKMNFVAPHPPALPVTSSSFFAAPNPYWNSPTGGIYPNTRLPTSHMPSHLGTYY
Procedure, shortened: as §1

ELF1 = ELF1 (Homo sapiens, UniProt P32519 1-619); conditions: protein: recombinant; tags: N-terminal GST; dsDNA, one strand shown
Procedure, shortened: as §1

EHF = molecular target: T5, EHF (Homo sapiens, UniProt Q9NZC4 1-300); conditions: protein: recombinant; tags: N-terminal GST; dsDNA, one strand shown
T5 sequence: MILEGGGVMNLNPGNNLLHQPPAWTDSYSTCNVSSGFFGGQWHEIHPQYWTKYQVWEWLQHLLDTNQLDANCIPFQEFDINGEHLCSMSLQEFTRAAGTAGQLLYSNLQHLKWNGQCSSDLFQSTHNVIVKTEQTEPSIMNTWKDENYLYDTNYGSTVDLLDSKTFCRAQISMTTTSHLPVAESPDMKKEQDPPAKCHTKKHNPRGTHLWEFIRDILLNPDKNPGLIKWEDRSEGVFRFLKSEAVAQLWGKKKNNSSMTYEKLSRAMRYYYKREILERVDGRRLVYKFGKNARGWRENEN
Procedure, shortened: as §1

SPI1 = SPI1 (Homo sapiens, UniProt P17947 1-270); conditions: protein: recombinant; tags: N-terminal GST; dsDNA, one strand shown
Procedure, shortened: as §1

SPIB = SPIB (Homo sapiens, UniProt Q01892 1-262); conditions: protein: recombinant; tags: N-terminal GST; dsDNA, one strand shown
Procedure, shortened: as §1

ELK3 = molecular target: T6, ELK3 (Homo sapiens, UniProt P41970 1-407); conditions: protein: recombinant; tags: N-terminal GST; dsDNA, one strand shown
T6 sequence: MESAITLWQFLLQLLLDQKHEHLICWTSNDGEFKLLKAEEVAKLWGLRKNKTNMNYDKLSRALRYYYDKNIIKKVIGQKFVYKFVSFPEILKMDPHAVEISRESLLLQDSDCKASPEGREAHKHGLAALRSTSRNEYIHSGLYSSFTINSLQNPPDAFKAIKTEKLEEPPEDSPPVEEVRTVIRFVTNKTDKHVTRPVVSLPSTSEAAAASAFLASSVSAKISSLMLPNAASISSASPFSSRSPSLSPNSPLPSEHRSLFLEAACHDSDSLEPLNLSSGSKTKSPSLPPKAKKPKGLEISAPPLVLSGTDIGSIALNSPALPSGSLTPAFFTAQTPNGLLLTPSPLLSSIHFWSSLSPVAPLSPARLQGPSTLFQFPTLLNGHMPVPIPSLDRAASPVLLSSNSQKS
Procedure, shortened: as §1

FEV = molecular target: T7, FEV (Homo sapiens, UniProt Q99581 1-238); conditions: protein: recombinant; tags: N-terminal GST; dsDNA, one strand shown
T7 sequence: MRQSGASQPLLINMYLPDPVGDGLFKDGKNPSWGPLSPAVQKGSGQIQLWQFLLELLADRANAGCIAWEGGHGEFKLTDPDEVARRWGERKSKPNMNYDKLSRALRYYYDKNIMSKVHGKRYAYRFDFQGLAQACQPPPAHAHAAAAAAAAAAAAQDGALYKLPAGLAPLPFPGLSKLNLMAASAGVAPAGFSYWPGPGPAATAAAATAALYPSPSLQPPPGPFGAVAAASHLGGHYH
Procedure, shortened: as §1

ETV5 = ETV5 (Homo sapiens, UniProt P41161 1-510); conditions: protein: recombinant; tags: N-terminal GST; dsDNA, one strand shown
Procedure, shortened: as §1

HSF1 = HSF1 (Homo sapiens, UniProt Q00613 1-529); conditions: protein: recombinant; tags: N-terminal GST; chain copies: 3; dsDNA, one strand shown
Procedure, shortened: as §1

SPIC = molecular target: T8, SPIC (Homo sapiens, UniProt Q8N5J4 1-248); conditions: protein: recombinant; tags: N-terminal GST; dsDNA, one strand shown
T8 sequence: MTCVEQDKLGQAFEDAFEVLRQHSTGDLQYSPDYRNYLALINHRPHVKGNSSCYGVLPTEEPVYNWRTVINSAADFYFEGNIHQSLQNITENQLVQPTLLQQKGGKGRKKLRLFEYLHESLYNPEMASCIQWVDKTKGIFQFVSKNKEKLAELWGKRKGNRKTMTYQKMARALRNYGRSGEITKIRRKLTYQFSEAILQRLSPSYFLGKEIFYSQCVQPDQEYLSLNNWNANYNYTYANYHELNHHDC
Procedure, shortened: as §1

ELF4 = ELF4 (Homo sapiens, UniProt Q99607 1-663); conditions: protein: recombinant; tags: N-terminal GST; dsDNA, one strand shown
Procedure, shortened: as §1

ELK4 = molecular target: T9, ELK4 (Homo sapiens, UniProt P28324-2 1-405); conditions: protein: recombinant; tags: N-terminal GST; dsDNA, one strand shown
T9 sequence: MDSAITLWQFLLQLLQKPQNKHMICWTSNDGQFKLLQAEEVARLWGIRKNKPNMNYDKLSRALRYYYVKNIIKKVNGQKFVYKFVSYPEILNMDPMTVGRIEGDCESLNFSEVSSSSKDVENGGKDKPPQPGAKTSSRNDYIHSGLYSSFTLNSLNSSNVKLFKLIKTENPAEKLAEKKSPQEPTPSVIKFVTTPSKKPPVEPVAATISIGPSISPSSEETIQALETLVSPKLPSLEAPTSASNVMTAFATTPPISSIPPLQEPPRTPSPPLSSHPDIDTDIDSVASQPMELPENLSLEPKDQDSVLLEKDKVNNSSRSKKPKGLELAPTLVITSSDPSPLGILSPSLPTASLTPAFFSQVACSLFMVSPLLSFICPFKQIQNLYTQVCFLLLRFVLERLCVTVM
Procedure, shortened: as §1

ETV2 = molecular target: T10, ETV2 (Homo sapiens, UniProt O00321 1-342); conditions: protein: recombinant; tags: N-terminal GST; dsDNA, one strand shown
T10 sequence: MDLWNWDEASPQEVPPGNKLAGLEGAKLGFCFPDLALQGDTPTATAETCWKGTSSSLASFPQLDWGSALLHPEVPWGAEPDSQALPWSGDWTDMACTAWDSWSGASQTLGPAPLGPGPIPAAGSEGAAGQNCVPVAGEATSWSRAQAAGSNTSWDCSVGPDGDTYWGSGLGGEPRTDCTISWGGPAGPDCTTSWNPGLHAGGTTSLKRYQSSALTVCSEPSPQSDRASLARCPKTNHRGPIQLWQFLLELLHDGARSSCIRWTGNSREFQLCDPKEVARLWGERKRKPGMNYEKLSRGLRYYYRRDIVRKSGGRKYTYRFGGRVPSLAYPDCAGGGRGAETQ
Procedure, shortened: as §1

ELF3 = molecular target: T11, ELF3 (Homo sapiens, UniProt P78545 1-371); conditions: protein: recombinant; tags: N-terminal GST; dsDNA, one strand shown
T11 sequence: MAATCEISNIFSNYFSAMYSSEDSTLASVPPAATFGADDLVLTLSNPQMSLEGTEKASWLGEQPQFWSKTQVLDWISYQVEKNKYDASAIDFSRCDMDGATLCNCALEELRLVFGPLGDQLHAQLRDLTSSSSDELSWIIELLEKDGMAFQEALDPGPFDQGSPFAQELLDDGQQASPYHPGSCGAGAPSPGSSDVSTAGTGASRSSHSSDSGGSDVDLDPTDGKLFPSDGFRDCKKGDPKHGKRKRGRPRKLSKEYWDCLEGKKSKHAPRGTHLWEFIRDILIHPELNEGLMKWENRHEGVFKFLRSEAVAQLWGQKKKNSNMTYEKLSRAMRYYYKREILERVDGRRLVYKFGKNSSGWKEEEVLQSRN
Procedure, shortened: as §1

CRX = CRX (Homo sapiens, UniProt O43186 1-299); conditions: protein: recombinant; tags: N-terminal GST; dsDNA, one strand shown
Procedure, shortened: as §1

ETV1 = ETV1 (Homo sapiens, UniProt P50549 1-477); conditions: protein: recombinant; tags: N-terminal GST; dsDNA, one strand shown
Procedure, shortened: as §1

Chain of SPIB (Q01892 whole entry): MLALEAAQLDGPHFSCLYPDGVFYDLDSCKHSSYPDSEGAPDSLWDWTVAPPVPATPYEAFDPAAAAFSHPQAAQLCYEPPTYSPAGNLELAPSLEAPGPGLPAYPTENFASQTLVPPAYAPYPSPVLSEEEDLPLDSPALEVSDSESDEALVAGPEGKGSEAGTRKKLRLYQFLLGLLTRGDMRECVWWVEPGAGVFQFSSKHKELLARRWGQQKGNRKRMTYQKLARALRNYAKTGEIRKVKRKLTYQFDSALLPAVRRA
Chain of ELF1 (P32519 whole entry): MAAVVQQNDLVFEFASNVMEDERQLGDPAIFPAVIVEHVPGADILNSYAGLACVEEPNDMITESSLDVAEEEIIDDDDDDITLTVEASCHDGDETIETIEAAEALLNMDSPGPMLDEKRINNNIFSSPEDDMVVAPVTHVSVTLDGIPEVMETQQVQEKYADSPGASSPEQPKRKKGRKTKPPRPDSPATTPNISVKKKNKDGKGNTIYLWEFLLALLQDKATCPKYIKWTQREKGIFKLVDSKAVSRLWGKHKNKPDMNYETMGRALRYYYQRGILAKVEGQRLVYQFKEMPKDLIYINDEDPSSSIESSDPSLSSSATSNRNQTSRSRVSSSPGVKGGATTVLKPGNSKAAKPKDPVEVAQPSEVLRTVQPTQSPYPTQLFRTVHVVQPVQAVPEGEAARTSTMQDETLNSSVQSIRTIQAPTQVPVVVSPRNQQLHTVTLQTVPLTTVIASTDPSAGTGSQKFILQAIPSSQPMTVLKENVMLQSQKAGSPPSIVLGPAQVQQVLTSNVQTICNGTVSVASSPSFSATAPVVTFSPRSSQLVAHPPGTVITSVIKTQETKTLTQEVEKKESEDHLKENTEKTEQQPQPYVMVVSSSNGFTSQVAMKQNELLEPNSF
Chain of ETV5 (P41161 whole entry): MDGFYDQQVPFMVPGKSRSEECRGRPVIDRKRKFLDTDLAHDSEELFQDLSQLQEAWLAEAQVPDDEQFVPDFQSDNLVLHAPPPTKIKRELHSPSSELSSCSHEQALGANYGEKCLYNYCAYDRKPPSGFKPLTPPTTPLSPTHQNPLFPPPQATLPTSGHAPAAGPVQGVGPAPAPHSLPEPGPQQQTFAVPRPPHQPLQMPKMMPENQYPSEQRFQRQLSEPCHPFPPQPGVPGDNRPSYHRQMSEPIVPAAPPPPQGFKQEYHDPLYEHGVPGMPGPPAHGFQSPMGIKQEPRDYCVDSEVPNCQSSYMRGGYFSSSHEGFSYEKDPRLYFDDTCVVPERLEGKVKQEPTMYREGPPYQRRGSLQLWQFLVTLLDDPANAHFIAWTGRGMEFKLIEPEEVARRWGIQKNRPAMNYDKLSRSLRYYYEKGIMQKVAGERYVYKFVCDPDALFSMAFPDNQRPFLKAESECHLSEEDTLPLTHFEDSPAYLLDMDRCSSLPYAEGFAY
Chain of HSF1 (Q00613 whole entry): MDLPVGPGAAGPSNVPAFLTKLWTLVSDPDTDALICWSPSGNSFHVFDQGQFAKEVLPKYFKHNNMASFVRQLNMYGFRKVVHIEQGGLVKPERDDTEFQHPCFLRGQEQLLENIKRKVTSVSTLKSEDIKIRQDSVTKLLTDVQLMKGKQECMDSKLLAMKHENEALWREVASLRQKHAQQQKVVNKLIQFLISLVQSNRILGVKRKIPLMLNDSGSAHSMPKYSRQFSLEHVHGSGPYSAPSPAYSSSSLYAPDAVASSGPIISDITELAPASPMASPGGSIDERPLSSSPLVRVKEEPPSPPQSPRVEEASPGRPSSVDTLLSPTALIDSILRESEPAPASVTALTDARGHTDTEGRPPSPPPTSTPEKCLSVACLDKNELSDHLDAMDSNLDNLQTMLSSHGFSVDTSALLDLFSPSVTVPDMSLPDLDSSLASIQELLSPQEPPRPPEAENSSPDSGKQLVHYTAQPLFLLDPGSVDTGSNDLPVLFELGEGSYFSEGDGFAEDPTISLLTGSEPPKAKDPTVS
Chain of CRX (O43186 whole entry): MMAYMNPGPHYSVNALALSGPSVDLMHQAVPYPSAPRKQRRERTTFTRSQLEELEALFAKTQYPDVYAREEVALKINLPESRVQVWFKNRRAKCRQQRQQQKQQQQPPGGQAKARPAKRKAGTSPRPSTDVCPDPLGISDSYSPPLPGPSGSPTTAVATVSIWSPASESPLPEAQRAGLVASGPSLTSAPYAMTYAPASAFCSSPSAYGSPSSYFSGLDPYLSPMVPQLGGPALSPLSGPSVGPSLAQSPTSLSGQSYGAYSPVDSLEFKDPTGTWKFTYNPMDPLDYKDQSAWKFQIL
Chain of ETV1 (P50549 whole entry): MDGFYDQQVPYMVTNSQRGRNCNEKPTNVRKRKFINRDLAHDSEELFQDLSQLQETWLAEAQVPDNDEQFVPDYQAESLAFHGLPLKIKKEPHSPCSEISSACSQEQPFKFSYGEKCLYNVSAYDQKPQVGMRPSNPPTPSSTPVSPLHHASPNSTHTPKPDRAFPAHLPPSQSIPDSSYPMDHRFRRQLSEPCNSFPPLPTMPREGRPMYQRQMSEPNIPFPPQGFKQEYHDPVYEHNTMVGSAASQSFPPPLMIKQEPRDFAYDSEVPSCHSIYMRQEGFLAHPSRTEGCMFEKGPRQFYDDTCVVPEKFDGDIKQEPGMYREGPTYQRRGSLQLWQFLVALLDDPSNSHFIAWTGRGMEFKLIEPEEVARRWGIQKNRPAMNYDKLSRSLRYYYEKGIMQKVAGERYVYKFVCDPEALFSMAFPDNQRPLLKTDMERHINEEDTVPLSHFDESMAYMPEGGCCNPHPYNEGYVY
Chain of ELF4 (Q99607 whole entry): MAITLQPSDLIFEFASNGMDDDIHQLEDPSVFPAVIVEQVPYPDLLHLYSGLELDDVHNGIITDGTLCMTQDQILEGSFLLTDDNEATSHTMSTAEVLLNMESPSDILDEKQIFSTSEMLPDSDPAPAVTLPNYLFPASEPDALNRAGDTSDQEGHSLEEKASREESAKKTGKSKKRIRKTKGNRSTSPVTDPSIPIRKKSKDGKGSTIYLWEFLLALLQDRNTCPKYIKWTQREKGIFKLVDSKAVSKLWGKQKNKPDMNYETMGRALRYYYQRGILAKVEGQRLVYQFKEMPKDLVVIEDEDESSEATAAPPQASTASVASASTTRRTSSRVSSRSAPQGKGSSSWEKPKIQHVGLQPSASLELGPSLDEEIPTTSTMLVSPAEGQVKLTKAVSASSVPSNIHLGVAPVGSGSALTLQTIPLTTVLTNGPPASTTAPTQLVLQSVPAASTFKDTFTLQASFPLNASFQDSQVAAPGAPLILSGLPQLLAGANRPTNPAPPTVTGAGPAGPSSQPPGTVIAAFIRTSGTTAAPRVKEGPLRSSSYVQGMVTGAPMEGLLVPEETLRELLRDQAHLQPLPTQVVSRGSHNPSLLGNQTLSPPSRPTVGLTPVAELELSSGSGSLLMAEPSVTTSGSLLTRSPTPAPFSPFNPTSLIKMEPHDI

In the case of TCTCCG, the binding signal (FLI1) was 1.51 fold enrichment (6-mer frequency, TF over GST control), the binding signal (ELK1) was 1.49 fold enrichment (6-mer frequency, TF over GST control) and the binding signal (GABPA) was 1.57 fold enrichment (6-mer frequency, TF over GST control). The binding signal (ERG) was 1.42 fold enrichment (6-mer frequency, TF over GST control), the binding signal (ELF1) was 1.6 fold enrichment (6-mer frequency, TF over GST control) and the binding signal (EHF) was 1.57 fold enrichment (6-mer frequency, TF over GST control). For the same sequence, the binding signal (SPI1) was 1.54 fold enrichment (6-mer frequency, TF over GST control), the binding signal (SPIB) was 1.52 fold enrichment (6-mer frequency, TF over GST control) and the binding signal (ELK3) was 1.38 fold enrichment (6-mer frequency, TF over GST control). For the same sequence, the binding signal (FEV) was 1.69 fold enrichment (6-mer frequency, TF over GST control), the binding signal (ETV5) was 1.61 fold enrichment (6-mer frequency, TF over GST control) and the binding signal (HSF1) was 1.43 fold enrichment (6-mer frequency, TF over GST control). The binding signal (SPIC) was 1.55 fold enrichment (6-mer frequency, TF over GST control), the binding signal (ELF4) was 1.59 fold enrichment (6-mer frequency, TF over GST control) and the binding signal (ELK4) was 1.68 fold enrichment (6-mer frequency, TF over GST control). The binding signal (ETV2) was 1.47 fold enrichment (6-mer frequency, TF over GST control), the binding signal (ELF3) was 1.2 fold enrichment (6-mer frequency, TF over GST control) and the binding signal (CRX) was 1.37 fold enrichment (6-mer frequency, TF over GST control). For the same sequence, the binding signal (ETV1) was 1.48 fold enrichment (6-mer frequency, TF over GST control).
